Test results as given in PubChem BioAssay (Tox21).
Unmarked numbers belong to inactive results. Inconclusive results are not listed. Calls of active or inactive are those of the source. Unless noted, the call rests on the fitted dose curve; in most records, active means well fitted curve in the direction sought with a large enough effect in the repeat runs; inconclusive means weak or mixed curves; inactive means no such curve, though single readings can be large; an effect the other way counts as inactive or inconclusive.

Tested on: not listed separately
Test: qHTS assay to identify small molecule agonists of the androgen receptor (AR) signaling pathway in the presence of an antagonist - cell viability counter screen (AID 1259379); further: nearly all actives have a fitted effect of over 25% in size; further: potency means the concentration at half of the fitted maximal effect;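 on activity change, negative = cytotoxicity: MDA-kb2 human breast cancer cells carrying an MMTV luciferase reporter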
Conditions: MDA-kb2 viability, CellTiter-Fluor, 16 h; series mostly up to 92.4 µM; activity change, negative = cytotoxicity: at the top concentration
Outline: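 In MDA-kb2 cells (human breast carcinoma, MMTV-luciferase), compounds at 15 concentrations plus 3.0uM nilutamide; 16 hr, 37C, 0% CO2; CellTiter-Fluor fluorescence read for viability.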
On the % scale 0 is the no-effect control and ±100 the full control effect.

Row | SMILES | activity change, negative = cytotoxicity | Potency
1 | NS(=O)(=O)c1ccc(Cl)c(S(N)(=O)=O)c1 | 1.95% [at 42.5 µM] | –
2 | O=C(O)c1ccccc1C(=O)Nc1ccc(S(=O)(=O)Nc2nccs2)cc1 | 1.98% [at 42.5 µM] | –
3 | COCC(=O)Nc1c(I)c(C(=O)NCC(O)CO)c(I)c(C(=O)N(C)CC(O)CO)c1I (stereo unspecified) | -3.23% [at 42.5 µM] | –
4 | NC(=O)NC(=O)Cc1ccccc1 | 0.692% [at 42.5 µM] | –
5 | C=CCOC(=O)c1ccc(C(=O)OCC=C)c(C(=O)OCC=C)c1 | -0.285% | –
6 | CC(C)SCc1ccco1 | -0.531% [at 42.5 µM] | –
7 | CCCOC(=O)CCCCC(=O)OCCC | 0.699% | –
8 | C=CCOc1c(Br)cc(C(C)(C)c2cc(Br)c(OCC=C)c(Br)c2)cc1Br | 0.0201% [at 42.5 µM] | –
9 | C/C=C(\C)C(=O)OCC/C=C\CC | 0.696% | –
10 | COc1cc([N+](=O)[O-])ccc1N | – | 34.4 µM (active)
11 | CCN1CN(CC)CN(CC)C1 | 0.613% | –
12 | C=CCOCC(CO)(COCC=C)COCC=C | 2.99% [at 42.5 µM] | –
13 | CC(C)CCCCCCOC(=O)C1CCCCC1C(=O)OCCCCCCC(C)C (stereo unspecified) | -0.813% | –
14 | CCOc1ccc(NC(=O)OC(C)C)cc1OCC | -1.1% | –
15 | NC(Cc1c[nH]c2ccccc12)C(=O)O (stereo unspecified) | 0.665% [at 42.5 µM] | –
16 | O=C1c2ccccc2-c2ccccc21 | 1.89% | –
17 | CCCCC(CC)COC(=O)c1ccccc1 (stereo unspecified) | -0.518% | –
18 | c1ccc(CNc2ncnc3nc[nH]c23)cc1 | 2.44% | –
19 | CC(C)CCCC(C)CC=O (stereo unspecified) | 0.253% | –

Row | SMILES | activity change, negative = cytotoxicity | Potency
20 | CCN(Cc1cccc(S(=O)(=O)O)c1)c1ccccc1 | -1.31% | –
21 | CO[Si](CCCCl)(OC)OC | 0.194% | –
22 | NS(=O)(=O)c1ccccc1OC(F)(F)F | 2.02% | –
23 | CCOC(=O)CC#N | 0.954% | –
24 | CCCCCCCCCCC | -5.17% | –
25 | O=c1[nH]c(=O)c2ccccc2o1 | 3.14% [at 42.5 µM] | –
26 | CC(=O)N1CCN(c2ccc(O)cc2)CC1 | -0.792% [at 42.5 µM] | –
27 | COc1cc2c(Nc3ccc(Br)cc3F)ncnc2cc1OCC1CCN(C)CC1 | 2.11% [at 42.5 µM] | –
28 | NS(=O)(=O)c1cc2c(cc1Cl)NC(CC1CCCC1)NS2(=O)=O (stereo unspecified) | -0.264% [at 42.5 µM] | –
29 | N#CCCOCCOCCC#N | 4.19% | –
30 | Cc1ccc2c(c1)c1c3n2CCNC3CCC1 (stereo unspecified) | 1.8% [at 42.5 µM] | –
31 | C1CCN2C[C@@H]3C[C@@H](CN4CCCC[C@@H]34)[C@H]2C1 | 0.817% [at 42.5 µM] | –
32 | Cn1c(=O)c2c(ncn2CC2OCCO2)n(C)c1=O | 4.12% [at 42.5 µM] | –
33 | O=C(O)c1ccc(OCCN2CCCCC2)cc1 | 1.08% [at 42.5 µM] | –
34 | COC(=O)CCC(=O)O | 2.54% | –
35 | NS(=O)(=O)c1cc2c(cc1Cl)NC(C(Cl)Cl)NS2(=O)=O (stereo unspecified) | -1.4% [at 42.5 µM] | –
36 | CCCCC(CC)CNC(=O)CC(C)OC(=O)CCC(=O)O (stereo unspecified) | -1.96% [at 42.5 µM] | –
37 | C[C@@H]1C[C@H]2[C@@H]3C[C@H](F)C4=CC(=O)C=C[C@]4(C)[C@@]3(F)[C@@H](O)C[C@]2(C)[C@@]1(O)C(=O)CO | 2.1% [at 42.5 µM] | –
38 | COc1ccc(N=Nc2cc(C)c(N=Nc3ccc(S(=O)(=O)O)cc3)cc2OC)cc1 | – | 48.6 µM (active)

Tested on: not listed separately
Test: qHTS assay to identify small molecule agonists of the estrogen receptor beta (ER-beta) signaling pathway - cell viability counter screen (AID 1259380); further: nearly all actives have a fitted effect of over 30% in size
Conditions: ER-beta-bla HEK293T viability, CellTiter-Glo luminescence, 16 h; series mostly up to 92.4 µM; activity change, negative = cytotoxicity: at the top concentration
Outline: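 Viability of ER-beta-UAS-bla HEK293T cells was determined by CellTiter-Glo luminescence following 16 hr treatment with test compounds at 37C.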

Row | SMILES | activity change, negative = cytotoxicity
39 | O=C(O)c1ccccc1C(=O)Nc1ccc(S(=O)(=O)Nc2nccs2)cc1 | 1.91% [at 42.5 µM]
40 | NC(=O)NC(=O)Cc1ccccc1 | 11.5% [at 42.5 µM]
41 | C=CCOC(=O)c1ccc(C(=O)OCC=C)c(C(=O)OCC=C)c1 | -2.24%
42 | CC(C)SCc1ccco1 | 2.13% [at 42.5 µM]
43 | CCCOC(=O)CCCCC(=O)OCCC | -0.476%
44 | C=CCOc1c(Br)cc(C(C)(C)c2cc(Br)c(OCC=C)c(Br)c2)cc1Br | 0.0084% [at 42.5 µM]
45 | COc1cc([N+](=O)[O-])ccc1N | -4.66%
46 | CCN1CN(CC)CN(CC)C1 | 4.09%
47 | C=CCOCC(CO)(COCC=C)COCC=C | 0.617% [at 42.5 µM]
48 | CC(C)CCCCCCOC(=O)C1CCCCC1C(=O)OCCCCCCC(C)C (stereo unspecified) | -4.82%
49 | NC(Cc1c[nH]c2ccccc12)C(=O)O (stereo unspecified) | -1.93% [at 42.5 µM]
50 | CC(C)CCCC(C)CC=O (stereo unspecified) | 4.01%
51 | CCN(Cc1cccc(S(=O)(=O)O)c1)c1ccccc1 | 0.727%
52 | NS(=O)(=O)c1ccccc1OC(F)(F)F | 2.56%
53 | O=c1[nH]c(=O)c2ccccc2o1 | 3.78% [at 42.5 µM]
54 | CC(=O)N1CCN(c2ccc(O)cc2)CC1 | -11.2% [at 42.5 µM]
55 | O=C(O)c1ccc(OCCN2CCCCC2)cc1 | 1.09% [at 42.5 µM]
56 | CCCCC(CC)CNC(=O)CC(C)OC(=O)CCC(=O)O (stereo unspecified) | -10.1% [at 42.5 µM]
57 | C[C@@H]1C[C@H]2[C@@H]3C[C@H](F)C4=CC(=O)C=C[C@]4(C)[C@@]3(F)[C@@H](O)C[C@]2(C)[C@@]1(O)C(=O)CO | -6.66% [at 42.5 µM]

Target: Androgen receptor (Homo sapiens) (UniProt P10275)
Sequence (P10275 whole entry, looked up): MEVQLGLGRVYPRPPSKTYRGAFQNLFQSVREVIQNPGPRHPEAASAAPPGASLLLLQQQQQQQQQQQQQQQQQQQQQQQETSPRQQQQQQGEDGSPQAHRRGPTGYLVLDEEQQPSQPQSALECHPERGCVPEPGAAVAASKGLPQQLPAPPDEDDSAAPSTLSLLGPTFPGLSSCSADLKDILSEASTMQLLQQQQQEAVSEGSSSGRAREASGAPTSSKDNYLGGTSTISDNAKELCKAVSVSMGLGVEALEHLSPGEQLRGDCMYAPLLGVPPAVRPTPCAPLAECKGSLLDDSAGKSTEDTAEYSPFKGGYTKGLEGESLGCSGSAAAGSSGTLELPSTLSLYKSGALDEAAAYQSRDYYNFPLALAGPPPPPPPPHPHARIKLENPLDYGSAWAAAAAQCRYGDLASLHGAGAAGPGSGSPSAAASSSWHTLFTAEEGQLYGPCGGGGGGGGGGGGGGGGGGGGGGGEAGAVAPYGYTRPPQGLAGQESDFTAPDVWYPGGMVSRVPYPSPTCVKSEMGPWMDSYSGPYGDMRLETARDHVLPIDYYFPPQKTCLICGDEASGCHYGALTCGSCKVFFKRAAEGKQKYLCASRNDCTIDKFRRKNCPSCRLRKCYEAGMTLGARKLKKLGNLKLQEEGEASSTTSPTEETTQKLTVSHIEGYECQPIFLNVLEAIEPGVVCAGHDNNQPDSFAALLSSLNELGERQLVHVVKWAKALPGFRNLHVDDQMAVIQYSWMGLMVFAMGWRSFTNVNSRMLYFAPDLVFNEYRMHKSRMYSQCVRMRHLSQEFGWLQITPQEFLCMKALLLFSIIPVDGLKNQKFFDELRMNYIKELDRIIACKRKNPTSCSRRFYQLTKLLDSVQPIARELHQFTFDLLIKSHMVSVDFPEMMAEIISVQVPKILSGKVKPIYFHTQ
Test: qHTS assay to identify small molecule agonists of the androgen receptor (AR) signaling pathway in the presence of an antagonist (AID 1259381; calls by dose curve; further: nearly all actives have a fitted effect of over 15% in size)
Conditions: MDA-kb2 MMTV-luciferase, AR agonist + nilutamide, 16 h; series mostly up to 92.4 µM; activation: at the top concentration
Outline: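 Here, 15-concentration compound series were pin-transferred onto MDA-kb2 MMTV-luciferase cells already dosed with nilutamide (3.0uM final). After 16hr at 37C, ONE-Glo was added and luminescence read 30min later at room temperature.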

Row | SMILES | activation
58 | O=C(O)c1ccccc1C(=O)Nc1ccc(S(=O)(=O)Nc2nccs2)cc1 | -0.871% [at 42.5 µM]
59 | COCC(=O)Nc1c(I)c(C(=O)NCC(O)CO)c(I)c(C(=O)N(C)CC(O)CO)c1I (stereo unspecified) | 1.2% [at 42.5 µM]
60 | COc1cc([N+](=O)[O-])ccc1N | 1.38%
61 | O=C1c2ccccc2-c2ccccc21 | 0.0152%
62 | CCCCCCCCCCC | 0.405%
63 | O=c1[nH]c(=O)c2ccccc2o1 | 0.0729% [at 42.5 µM]
64 | CC(=O)N1CCN(c2ccc(O)cc2)CC1 | 1.42% [at 42.5 µM]
65 | Cn1c(=O)c2c(ncn2CC2OCCO2)n(C)c1=O | -1.78% [at 42.5 µM]
66 | O=C(O)c1ccc(OCCN2CCCCC2)cc1 | -0.155% [at 42.5 µM]
67 | CCCCC(CC)CNC(=O)CC(C)OC(=O)CCC(=O)O (stereo unspecified) | 6.13% [at 42.5 µM]

Tested on: not listed separately
Test: qHTS assay to identify small molecule antagonists of the estrogen receptor beta (ER-beta) signaling pathway - cell viability counter screen (AID 1259382);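 further: HEK293T cells carrying ER-beta-UAS-bla reporter stimulated with estradiol; nearly all actives have a fitted effect of over 55% in size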
Conditions: ER-beta-UAS-bla HEK293T viability, CellTiter-Glo luminescence, 16 h; series mostly up to 92.4 µM; activity change, negative = cytotoxicity: at the top concentration
Outline: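 Tox21 10K library tested in qHTS format on ER-beta-bla HEK293T cells stimulated with 1nM E2; 16 hr treatment at 37C. Same-well CellTiter-Glo luminescence served as the cell viability measure.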

Row | SMILES | activity change, negative = cytotoxicity
68 | NS(=O)(=O)c1ccc(Cl)c(S(N)(=O)=O)c1 | 3.28% [at 42.5 µM]
69 | O=C(O)c1ccccc1C(=O)Nc1ccc(S(=O)(=O)Nc2nccs2)cc1 | 1.61% [at 42.5 µM]
70 | COCC(=O)Nc1c(I)c(C(=O)NCC(O)CO)c(I)c(C(=O)N(C)CC(O)CO)c1I (stereo unspecified) | 1.55% [at 42.5 µM]
71 | NC(=O)NC(=O)Cc1ccccc1 | 8.2% [at 42.5 µM]
72 | C=CCOC(=O)c1ccc(C(=O)OCC=C)c(C(=O)OCC=C)c1 | -5.05%
73 | CC(C)SCc1ccco1 | 1.31% [at 42.5 µM]
74 | CCCOC(=O)CCCCC(=O)OCCC | -0.0249%
75 | C=CCOc1c(Br)cc(C(C)(C)c2cc(Br)c(OCC=C)c(Br)c2)cc1Br | 7.08% [at 42.5 µM]
76 | C/C=C(\C)C(=O)OCC/C=C\CC | -0.161%
77 | CCN1CN(CC)CN(CC)C1 | -1.87%
78 | CCOc1ccc(NC(=O)OC(C)C)cc1OCC | -15.3%
79 | O=C1c2ccccc2-c2ccccc21 | 3.94%
80 | CCCCC(CC)COC(=O)c1ccccc1 (stereo unspecified) | 1.27%
81 | c1ccc(CNc2ncnc3nc[nH]c23)cc1 | -4.48%
82 | CCN(Cc1cccc(S(=O)(=O)O)c1)c1ccccc1 | -5.87%
83 | CO[Si](CCCCl)(OC)OC | 5.22%
84 | CCOC(=O)CC#N | 10.7%
85 | CCCCCCCCCCC | -12.4%
86 | O=c1[nH]c(=O)c2ccccc2o1 | 12.2% [at 42.5 µM]
87 | COc1cc2c(Nc3ccc(Br)cc3F)ncnc2cc1OCC1CCN(C)CC1 | 2.18% [at 42.5 µM]
88 | NS(=O)(=O)c1cc2c(cc1Cl)NC(CC1CCCC1)NS2(=O)=O (stereo unspecified) | 4.74% [at 42.5 µM]
89 | N#CCCOCCOCCC#N | 6.2%
90 | C1CCN2C[C@@H]3C[C@@H](CN4CCCC[C@@H]34)[C@H]2C1 | -10.6% [at 42.5 µM]
91 | Cn1c(=O)c2c(ncn2CC2OCCO2)n(C)c1=O | -0.83% [at 42.5 µM]
92 | O=C(O)c1ccc(OCCN2CCCCC2)cc1 | 0.0004% [at 42.5 µM]
93 | COC(=O)CCC(=O)O | 5.2%
94 | NS(=O)(=O)c1cc2c(cc1Cl)NC(C(Cl)Cl)NS2(=O)=O (stereo unspecified) | 10.6% [at 42.5 µM]
95 | CCCCC(CC)CNC(=O)CC(C)OC(=O)CCC(=O)O (stereo unspecified) | -12.5% [at 42.5 µM]
96 | C[C@@H]1C[C@H]2[C@@H]3C[C@H](F)C4=CC(=O)C=C[C@]4(C)[C@@]3(F)[C@@H](O)C[C@]2(C)[C@@]1(O)C(=O)CO | -3.89% [at 42.5 µM]
